Assay results taken from PubChem BioAssay (NCI).
The panel holds about 79,000 compounds, 15% with a hit somewhere; the sample as a whole holds those more often. Values without a mark were called inactive. Activity calls are given as the source filed them. No stated cut-off is given here; in the data, active means growth inhibition above about 70%; inactive means the rest.

Key:
[1] = NCI Yeast Anticancer Drug Screen. Data for the rad52 strain (AID 147);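 further: 0% = growth of vehicle-treated control cultures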; details: S. cerevisiae rad52 mutant growth inhibition, hits give high values
Method in brief: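 Inhibition of yeast growth, referenced to vehicle controls, was the measured output for a strain with defective DNA damage repair.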

[2] = NCI Yeast Anticancer Drug Screen. Data for the wt1 strain (AID 149);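 further: 0% = growth of vehicle-treated wt1 cultures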; details: S. cerevisiae wt1 strain (SPY 50644) growth inhibition, hits give high values
Method in brief: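 Vehicle-normalised growth inhibition; strain wt1; compound exposure.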

[3] = NCI Yeast Anticancer Drug Screen. Data for the mgt1 strain (AID 153); details: S. cerevisiae mgt1 mutant growth inhibition, hits give high values
Method in brief: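 In the mgt1 strain, test compounds were added and growth inhibition was determined relative to vehicle-treated controls.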

[4] = NCI Yeast Anticancer Drug Screen. Data for the rad50 strain (AID 155);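 further: 0% = growth of vehicle-only cultures of the same strain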; details: S. cerevisiae rad50 strain growth inhibition, hits give high values
Method in brief: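 A DNA repair-deficient yeast mutant serves as the test organism; compound-induced growth inhibition is calculated against vehicle-treated cells.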

[5] = NCI Yeast Anticancer Drug Screen. Data for the mec2-1 strain (AID 157); details: S. cerevisiae mec2-1 strain, hits give high values
Method in brief: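 Each compound was tested on mec2-1 yeast, a strain altered in DNA damage repair or cell cycle control. Growth inhibition is reported relative to vehicle.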

[6] = NCI Yeast Anticancer Drug Screen. Data for the rad14 strain (AID 159);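 further: 0% = growth of vehicle-treated control cultures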; details: S. cerevisiae rad14 strain growth inhibition, hits give high values
Method in brief: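 Vehicle-treated cultures served as the baseline for growth inhibition of a DNA repair-mutant yeast strain exposed to each compound.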

[7] = NCI Yeast Anticancer Drug Screen. Data for the sgs1 mgt1 strain (AID 161);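 further: 0% = growth of cultures given vehicle only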; details: S. cerevisiae sgs1 mgt1 strain, hits give high values
Method in brief: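 Read-out: growth inhibition vs vehicle controls. Cells: mutant yeast strain deficient in DNA damage repair.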

[8] = NCI Yeast Anticancer Drug Screen. Data for the CLN2oe strain (AID 163);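 further: 0% = growth of vehicle-only control cultures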; details: S. cerevisiae CLN2oe strain, hits give high values
Method in brief: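 First, the altered yeast strain was treated with each compound; second, its growth was measured; finally, inhibition was derived by comparison with vehicle controls.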

[9] = NCI Yeast Anticancer Drug Screen. Data for the cln2 rad14 strain (AID 165);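 further: 0% = growth equal to vehicle treated cultures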; details: S. cerevisiae cln2 rad14 strain, hits give high values
Method in brief: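 Test compounds were added to cln2 rad14 yeast cultures; inhibition of growth was then determined by comparison with vehicle treatment.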

[10] = NCI Yeast Anticancer Drug Screen. Data for the bub3 strain (AID 167); details: S. cerevisiae bub3 mutant strain, hits give high values
Method in brief: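 Inhibition values come from growth of compound-treated mutant yeast normalised to vehicle-treated controls.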

[11] = NCI Yeast Anticancer Drug Screen. Data for the wt2 strain (AID 169);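 further: 0% = growth of vehicle-treated yeast cultures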; details: S. cerevisiae wt2 strain growth inhibition, hits give high values
Method in brief: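 The panel's yeast strains carry defined changes in DNA repair or cell cycle genes. Each strain is grown with compound, and growth loss is scored relative to vehicle.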

[12] = NCI Yeast Anticancer Drug Screen. Data for the mlh1 strain (AID 171);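 further: 0% = growth of vehicle-treated control cultures of the same strain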; details: S. cerevisiae mlh1 strain growth inhibition, hits give high values
Method in brief: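 Inhibition values reflect reduced yeast growth in the presence of compound, referenced to vehicle controls, using a strain chosen for its alteration in DNA repair or cell cycle control.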

[13] = NCI Yeast Anticancer Drug Screen. Data for the sgs1 strain (AID 173);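 further: 0% = growth of vehicle-only control cultures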; details: S. cerevisiae sgs1 mutant, hits give high values
Method in brief: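 Vehicle-treated cultures served as reference for growth inhibition of a yeast strain altered in DNA damage repair or cell cycle control after compound exposure.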

[14] = NCI Yeast Anticancer Drug Screen. Data for the mlh1 rad18 strain (AID 175); details: S. cerevisiae mlh1 rad18 strain growth inhibition, hits give high values
Method in brief: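 Inhibition values reflect reduced growth of mutant yeast versus vehicle-treated controls following compound exposure; the mutations affect DNA damage repair.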

[15] = NCI Yeast Anticancer Drug Screen. Data for the rad18 strain (AID 177); details: S. cerevisiae rad18 mutant growth inhibition, hits give high values
Method in brief: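 Steps: expose repair-mutant yeast to compound; measure growth; express as inhibition relative to vehicle control.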

[16] = at 5.0 µM (retest, dose inferred, filed as 0.5)
[17] = at 50.0 µM (retest, dose inferred, filed as 5.0)

With `C=CC(C)(O)CCC1C(=C)C(O)CC2C(C)(C)CCCC12C` (stereo not drawn) the growth inhibition ([1]; at 1.2 µM) was 27%, the growth inhibition ([1]; at 3.7 µM) was 26% and the growth inhibition ([1]; at 11.0 µM) was 27%. For the same compound, the growth inhibition ([1]; at 33.0 µM) was 54%, the growth inhibition ([1]; at 100.0 µM) was 72% (active) and the growth inhibition ([2]; at 1.2 µM) was -26%. The growth inhibition ([2]; at 3.7 µM) was -10%, the growth inhibition ([2]; at 11.0 µM) was -17% and the growth inhibition ([2]; at 33.0 µM) was -11%. For the same compound, the growth inhibition ([2]; at 100.0 µM) was 69%, the growth inhibition ([3]; at 1.2 µM) was -4% and the growth inhibition ([3]; at 3.7 µM) was -16%. For the same compound, the growth inhibition ([3]; at 11.0 µM) was -24%, the growth inhibition ([3]; at 33.0 µM) was 14% and the growth inhibition ([3]; at 100.0 µM) was 66%. For the same compound, the growth inhibition ([4]; at 1.2 µM) was 15%, the growth inhibition ([4]; at 3.7 µM) was 19% and the growth inhibition [4, 16] was 36%. For the same compound, the growth inhibition ([4]; at 11.0 µM) was 19%, the growth inhibition ([4]; at 33.0 µM) was 61% and the growth inhibition [4, 17] was 43%. For the same compound, the growth inhibition ([4]; at 50.0 µM) was 63.6%, the growth inhibition ([4]; at 100.0 µM) was 84% (active) and the growth inhibition ([5]; at 1.2 µM) was -3%. The growth inhibition ([5]; at 3.7 µM) was 9%, the growth inhibition [5, 16] was 48% and the growth inhibition ([5]; at 11.0 µM) was -10%. For the same compound, the growth inhibition ([5]; at 33.0 µM) was 4%, the growth inhibition [5, 17] was 52% and the growth inhibition ([5]; at 50.0 µM) was 44.5%. The growth inhibition ([5]; at 100.0 µM) was 50%, the growth inhibition ([6]; at 1.2 µM) was -7% and the growth inhibition ([6]; at 3.7 µM) was -20%. The growth inhibition ([6]; at 11.0 µM) was -18%, the growth inhibition ([6]; at 33.0 µM) was 40% and the growth inhibition ([6]; at 100.0 µM) was 80% (active). The growth inhibition [7, 16] was -23%, the growth inhibition [7, 17] was 81% (active) and the growth inhibition ([7]; at 50.0 µM) was 80.5% (active). For the same compound, the growth inhibition ([8]; at 1.2 µM) was -8%, the growth inhibition ([8]; at 3.7 µM) was -34% and the growth inhibition ([8]; at 11.0 µM) was -8%. The growth inhibition ([8]; at 33.0 µM) was -16%, the growth inhibition ([8]; at 100.0 µM) was 28% and the growth inhibition [9, 16] was 50%. The growth inhibition [9, 17] was 66%, the growth inhibition ([9]; at 50.0 µM) was 16.7% and the growth inhibition ([10]; at 1.2 µM) was -4%. For the same compound, the growth inhibition ([10]; at 3.7 µM) was 7%, the growth inhibition [10, 16] was 19% and the growth inhibition ([10]; at 11.0 µM) was 1%. The growth inhibition ([10]; at 33.0 µM) was 31%, the growth inhibition [10, 17] was 80% (active) and the growth inhibition ([10]; at 50.0 µM) was 73% (active). The growth inhibition ([10]; at 100.0 µM) was 69%, the growth inhibition ([11]; at 1.2 µM) was -2% and the growth inhibition ([11]; at 3.7 µM) was -12%. The growth inhibition ([11]; at 11.0 µM) was -13%, the growth inhibition ([11]; at 33.0 µM) was 28% and the growth inhibition ([11]; at 100.0 µM) was 69%. The growth inhibition ([12]; at 1.2 µM) was -4%, the growth inhibition ([12]; at 3.7 µM) was -12% and the growth inhibition ([12]; at 11.0 µM) was -17%. The growth inhibition ([12]; at 33.0 µM) was 9%, the growth inhibition ([12]; at 100.0 µM) was 42% and the growth inhibition ([13]; at 1.2 µM) was 11%. It also gave a growth inhibition ([13]; at 3.7 µM) of 23%, a growth inhibition ([13]; at 11.0 µM) of 20% and a growth inhibition ([13]; at 33.0 µM) of 53%. For the same compound, the growth inhibition ([13]; at 100.0 µM) was 72% (active), the growth inhibition [14, 16] was 23% and the growth inhibition [14, 17] was 45%. For the same compound, the growth inhibition ([14]; at 50.0 µM) was 63.9%, the growth inhibition ([15]; at 1.2 µM) was -14% and the growth inhibition ([15]; at 3.7 µM) was -19%. For the same compound, the growth inhibition ([15]; at 11.0 µM) was -15%, the growth inhibition ([15]; at 33.0 µM) was 49% and the growth inhibition ([15]; at 100.0 µM) was 80% (active).

`CC(=O)Nc1ccc(/C=C(\C#N)c2ccc(C)cc2)cc1` showed a growth inhibition ([1]; at 1.2 µM) of -10%, a growth inhibition ([1]; at 3.7 µM) of 0% and a growth inhibition ([1]; at 11.0 µM) of -5%. It also gave a growth inhibition ([1]; at 33.0 µM) of -2%, a growth inhibition ([1]; at 100.0 µM) of 1% and a growth inhibition ([2]; at 1.2 µM) of 0%. The growth inhibition ([2]; at 3.7 µM) was -2%, the growth inhibition ([2]; at 11.0 µM) was -6% and the growth inhibition ([2]; at 33.0 µM) was -6%. For the same compound, the growth inhibition ([2]; at 100.0 µM) was 1%, the growth inhibition ([3]; at 1.2 µM) was -6% and the growth inhibition ([3]; at 3.7 µM) was -16%. The growth inhibition ([3]; at 11.0 µM) was -17%, the growth inhibition ([3]; at 33.0 µM) was -10% and the growth inhibition ([3]; at 100.0 µM) was -13%. The growth inhibition ([4]; at 1.2 µM) was -25%, the growth inhibition ([4]; at 3.7 µM) was -23% and the growth inhibition [4, 16] was 30%. For the same compound, the growth inhibition ([4]; at 11.0 µM) was -23%, the growth inhibition ([4]; at 33.0 µM) was -13% and the growth inhibition [4, 17] was 93% (active). It also gave a growth inhibition ([4]; at 50.0 µM) of 28.4%, a growth inhibition ([4]; at 100.0 µM) of -1% and a growth inhibition ([5]; at 1.2 µM) of -16%. The growth inhibition ([5]; at 3.7 µM) was -23%, the growth inhibition [5, 16] was 40% and the growth inhibition ([5]; at 11.0 µM) was -22%. The growth inhibition ([5]; at 33.0 µM) was -33%, the growth inhibition [5, 17] was 95% (active) and the growth inhibition ([5]; at 50.0 µM) was 18.7%. It also gave a growth inhibition ([5]; at 100.0 µM) of -30%, a growth inhibition ([6]; at 1.2 µM) of 1% and a growth inhibition ([6]; at 3.7 µM) of -9%. For the same compound, the growth inhibition ([6]; at 11.0 µM) was -5%, the growth inhibition ([6]; at 33.0 µM) was 4% and the growth inhibition ([6]; at 100.0 µM) was 1%. The growth inhibition [7, 16] was -12%, the growth inhibition [7, 17] was 45% and the growth inhibition ([7]; at 50.0 µM) was 24.6%. The growth inhibition ([8]; at 1.2 µM) was -3%, the growth inhibition ([8]; at 3.7 µM) was -1% and the growth inhibition ([8]; at 11.0 µM) was -3%. The growth inhibition ([8]; at 33.0 µM) was 8%, the growth inhibition ([8]; at 100.0 µM) was 20% and the growth inhibition [9, 16] was 63%. It also gave a growth inhibition [9, 17] of 2%, a growth inhibition ([9]; at 50.0 µM) of 19.2% and a growth inhibition ([10]; at 1.2 µM) of -27%. For the same compound, the growth inhibition ([10]; at 3.7 µM) was -21%, the growth inhibition [10, 16] was -11% and the growth inhibition ([10]; at 11.0 µM) was -12%. For the same compound, the growth inhibition ([10]; at 33.0 µM) was 7%, the growth inhibition [10, 17] was 39% and the growth inhibition ([10]; at 50.0 µM) was 63.7%. For the same compound, the growth inhibition ([10]; at 100.0 µM) was -16%, the growth inhibition ([11]; at 1.2 µM) was -1% and the growth inhibition ([11]; at 3.7 µM) was 9%. It also gave a growth inhibition ([11]; at 11.0 µM) of 6%, a growth inhibition ([11]; at 33.0 µM) of 5% and a growth inhibition ([11]; at 100.0 µM) of 0%.
